Data: PubChem BioAssay (NCATS)
“And” between values parts separate entries of the source, which are not always exact repeats. Equal entries are not always repeated. Inconclusive results are not listed. The source made the active and inactive calls. Unless noted, the rule behind the calls is not given here.

Legend:
[1] = qHTS profiling of the MIPE4 collection as inhibitors of Plasmodium falciparum (3D7) proliferation (AID 743344);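 note: scaled between DMSO vehicle wells and 0.29 µM artemisinin as full inhibition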; conditions: P. falciparum 3D7 in erythrocytes, SYBR Green DNA fluorescence, 72 h; at 28.5 µM unless noted
How it was run: (§1)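 Parasite DNA was quantified by SYBR Green I fluorescence (ex 485, em 535 nm) after overnight lysis in saponin/Triton buffer at room temperature. Cultures at 0.3% parasitemia and 2.5% hematocrit were first exposed to compound for 72 h at 37 C; signals were normalised to artemisinin (0.29 uM) and vehicle wells.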

[2] = qHTS profiling of the MIPE4 collection as inhibitors of Plasmodium falciparum (DD2) proliferation (AID 743345); conditions: P. falciparum Dd2 in erythrocytes, SYBR Green DNA, 72 h; at 28.5 µM unless noted
How it was run: as §1

[3] = qHTS profiling of the MIPE4 collection as inhibitors of Plasmodium falciparum (DD2) proliferation (Rep 2) (AID 743346); conditions: P. falciparum Dd2 in erythrocytes, SYBR Green DNA, 72 h; at 28.5 µM unless noted
How it was run: as §1

[4] = qHTS profiling of the MIPE4 collection as inhibitors of Plasmodium falciparum (HB3) proliferation (AID 743347);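 note: plate controls were DMSO vehicle wells for no effect and artemisinin wells for full effect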; conditions: P. falciparum HB3 in erythrocytes, SYBR Green DNA, 72 h; at 28.5 µM unless noted
How it was run: as §1

[5] = High-throughput drug toxicity screening in the BPDCN cell line Gen2.2 (AID 1224824); conditions: Gen2.2 BPDCN cells; at 45.8 µM (top of the series) unless noted;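 note: cells exposed to compounds for 48 h before reading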
How it was run: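 Gen2.2 cells, 500 per well in phenol red-free RPMI with 10% FBS, exposed to compounds 48 h at 37 C, 5% CO2; viability by CellTiter-Glo luminescence. Percent activity scaled to DMSO (100%) and 9.2 uM bortezomib final (0%).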

[6] = qHTS assay for measurement of the activity of small molecule inhibitors on Zika virus induced Caspase-3 activity in human iPSC derived neural progenitor cells (hNPCs) (AID 1224857; active = well fitted curve in the direction sought with a large enough effect; an effect the other way counts as inactive or inconclusive; note: nearly all actives have a fitted effect of over 65% in size; note: potency is the fitted concentration of half-maximal effect)
How it was run: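 Caspase-3/7 induction by a 6-hour ZIKV infection was quantified with a luminescent Caspase-Glo 3/7 reagent incubated 30 minutes at room temperature. Compounds were preincubated with hNPCs for 1 hour; inhibition was calculated against uninfected and infected control wells.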

[7] = qHTS assay for measurement of the activity of small molecule inhibitors on Zika virus induced Caspase-3 activity in human astrocytoma cells (AID 1224859; active = well fitted curve in the direction sought with a large enough effect; an effect the other way counts as inactive or inconclusive;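 note: plate controls were ZIKV-infected untreated cells for no effect and uninfected cells for full effect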)
How it was run: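 In SNB-19 cells plated at 250 cells/well and grown 16-20 h, compounds were applied 1 h before ZIKV (2 FFU/cell). Six hours later caspase-3/7 luminescence was recorded.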

[8] = qHTS Screen of the MIPE 4.0 Collection Against Ewings Sarcoma (RDES) (AID 1259252; active = well fitted curve in the direction sought with a large enough effect; an effect the other way counts as inactive or inconclusive; note: nearly all actives have a fitted effect of over 35% in size; note: potency is the fitted concentration of half-maximal effect)
How it was run: (§2)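 Viability screen: 48 h incubation at 37C, 95% humidity, 5% CO2 with serially titrated compound, followed by CellTiter-Glo readout.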

[9] = qHTS Screen of the MIPE 4.0 Collection Against Ewings Sarcoma (TC71) (AID 1259253; active = well fitted curve in the direction sought with a large enough effect; an effect the other way counts as inactive or inconclusive; note: nearly all actives have a fitted effect of over 40% in size; note: potency is the fitted concentration of half-maximal effect)
How it was run: as §2

[10] = qHTS Screen of the MIPE 4.0 Collection Against Ewings Sarcoma (EW8) (AID 1259255; active = well fitted curve in the direction sought with a large enough effect; an effect the other way counts as inactive or inconclusive; note: nearly all actives have a fitted effect of over 35% in size; note: potency is the fitted concentration of half-maximal effect;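 for viability: 100% = DMSO-treated cells and 0% = medium-only wells without cells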)
How it was run: as §2

[11] = qHTS Screen of the MIPE 4.0 Collection Against Ewings Sarcoma (TC32) (AID 1259256; active = well fitted curve in the direction sought with a large enough effect; an effect the other way counts as inactive or inconclusive; note: nearly all actives have a fitted effect of over 45% in size; note: potency is the fitted concentration of half-maximal effect)
How it was run: as §2

[12] = High-throughput drug toxicity screening in the BPDCN cell line Cal-1 (AID 1224825); conditions: Cal-1 BPDCN cell viability, qHTS; at 45.8 µM (top of the series) unless noted
How it was run: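 CellTiter-Glo luminescence after 48 h compound exposure; percent activity scaled with DMSO as 100% and bortezomib (9.2 uM final) as 0%. Cal-1 cells seeded at 500/well in RPMI, 10% FBS, no phenol red.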

[13] = P-glycoprotein substrates identified in KB-8-5-11 adenocarcinoma cell line, qHTS therapeutic library screen (AID 1346987; active = well fitted curve in the direction sought with a large enough effect; an effect the other way counts as inactive or inconclusive; note: nearly all actives have a fitted effect of over 65% in size; note: potency is the fitted concentration of half-maximal effect)
How it was run: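 Human cervical adenocarcinoma KB-8-5-11 cells, selected in colchicine to over-express P-gp and assayed without it, were exposed for 72 h to titrated compounds. An ATP-based luminescent viability signal gave AC50.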

[14] = P-glycoprotein substrates identified in KB-3-1 adenocarcinoma cell line, qHTS therapeutic library screen (AID 1346986; active = well fitted curve in the direction sought with a large enough effect; an effect the other way counts as inactive or inconclusive; note: nearly all actives have a fitted effect of over 60% in size;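 note: potency is the fitted concentration of half-maximal effect; potency is for cytotoxicity meaning loss of cell viability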)
How it was run: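 Viability by CellTiter-Glo after 72 h compound exposure at 37 degree C, 5% CO2. Cytotoxic call: curve class -1.1 to -2.4, maximum response >50%, AC50 < 10 uM, compared across KB-3-1 and P-gp-overexpressing KB-8-5-11.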

SMILES | parasite growth, % of DMSO control [1] [%] | parasite growth remaining, % of DMSO control (lower = more inhibition) [2] [%] | parasite growth, % of control (lower = inhibition) [3] [%] | growth, % of control [4] [%] | cell viability, % of control (lower = more cytotoxic) [5] | Potency [6] | Potency [7] | Potency [8] | Potency [9] | Potency [10] | Potency [11] | viability (% of control) [12] | Potency [13] | Potency [14]
CC(C)n1cnc2c(NCCCCCCNC(=O)OC(C)(C)C)nc(NCCO)nc21 | 20.1 | 60.6 | 24.8 | 21.3 | 186% | inactive | inactive |  |  |  |  |  |  | 
COc1ccc(-c2cc(=O)c3c(O)cc(O)cc3o2)cc1O | 30.9 | 44.4 | 43.3 | 67.5 | 97.2% | 18.7 µM (active) |  | 5.26 µM (active) | 9.35 µM (active) | 13.2 µM (active) | 14.8 µM (active) |  |  | 
COc1cc2ncnc(Nc3ccc(F)c(Cl)c3)c2cc1OCCCN1CCOCC1 |  |  |  |  | 14.5% [at 92.2 µM] |  |  | 10.8 µM (active) |  |  |  | 4.41% [at 92.2 µM] |  | 
Clc1ccc(COC(Cn2ccnc2)c2ccc(Cl)cc2Cl)cc1 (configuration not stated) | 5.45 | 6.85 | 9.72 | 3.47 | 115% |  |  |  |  |  | 18.7 µM (active) | 70.1% |  | 
CCS(=O)(=O)N1CC(CC#N)(n2cc(-c3ncnc4[nH]ccc34)cn2)C1 |  |  |  |  | 134% |  |  |  |  |  |  | 17.5% | inactive | 
Oc1ccc(C2=Cc3ccc(O)cc3OC2)cc1 | 19.6 | 34.7 | 27.9 |  | 16.5% |  |  | 5.9 µM (active) | 3.72 µM (active) | 6.62 µM (active) | 2.64 µM (active) | 3.88% | 9.35 µM (active) and 6.51 µM (active) | 
O=C(O)c1c(Cl)c(Cl)c(Cl)c(Cl)c1-c1c2cc(I)c(=O)c(I)c-2oc2c(I)c(O)c(I)cc12 | 83.8 |  | 80.2 | 88.8 | 96.1% | inactive | inactive |  |  |  | 18.7 µM (active) |  | inactive | 
COc1ccc(-c2nc(N3CCOCC3)c3sc(CN(C)c4ncc(C(=O)NO)cn4)cc3n2)cn1 | 5.2 | 6.7 | 8.46 |  | 8.39% | inactive | inactive |  |  |  |  |  | 20.9 nM (active) and 231 nM (active) | 0.164 µM (active)
NC(=O)[C@@H](CCC(F)(F)F)N(Cc1ccc(-c2ncon2)cc1F)S(=O)(=O)c1ccc(Cl)cc1 | 50.8 | 88.9 | 54.6 | 73.5 | 127% | inactive | inactive |  | 18.7 µM (active) |  | 14.8 µM (active) |  |  | 
O=C1NC(=O)C(=Cc2ccc(-c3ccc(F)cc3)o2)S1 | 75.2 | 93.7 | 91.6 | 75.6 | 57.7% |  |  |  | 23.5 µM (active) | inactive |  | 95.6% | inactive | 
NC1=N[C@@]2(c3cc(NC(=O)c4ccc(F)cn4)ccc3F)COC[C@@H]2CS1 | 23.2 | 20.8 | 26.1 | 20.1 | 21.6% | inactive | inactive |  |  | inactive | inactive |  | inactive | 
CN(C)CCC=C1c2ccccc2COc2ccc(CC(=O)O)cc21 | 91.3 | 91.8 | 121 | 99.1 | 162% | inactive | inactive |  |  | inactive |  |  | inactive | inactive
c1ccc2c(Cc3c[nH]c4ccccc34)c[nH]c2c1 | 22.8 | 60.6 | 22.5 | 23.8 | 29.3% |  |  | 2.64 µM (active) | 4.18 µM (active) | 14.8 µM (active) | 4.18 µM (active) | 13.2% |  | 
O=C1NC(=O)C(=Cc2cccc(C(F)(F)F)c2)S1 | 88.5 | 93.5 | 76.4 | 96.2 | 128% | inactive | inactive |  |  |  |  |  |  | 
C[C@H](NC(=O)C(=O)Nc1ccccc1C(C)(C)C)C(=O)N[C@@H](CC(=O)O)C(=O)COc1c(F)c(F)cc(F)c1F | 73.8 | 107 | 49.8 | 405 | 200% | 2.35 µM (active) |  | inactive | inactive | inactive | inactive |  | inactive | inactive
N[C@H](CSC(c1ccccc1)(c1ccccc1)c1ccccc1)C(=O)O | 10.7 |  | 16.2 | 4.68 | 68.6% |  | inactive |  |  |  | inactive |  | inactive | 
Clc1cc(Cl)cc(CNc2ncncc2-c2ccc3c(c2)OCO3)c1 |  | 47.6 | 28.4 | 10.2 | 44.1% | inactive | inactive |  |  |  |  |  | 13.2 µM (active) | 
CC=CC[C@@H](C)C(=O)[C@H]1C(=O)N[C@@H](C(C)C)C(=O)N(C)CC(=O)N(C)[C@@H](CC(C)C)C(=O)N[C@@H](C(C)C)C(=O)N(C)[C@@H](CC(C)C)C(=O)N[C@@H](C)C(=O)N[C@H](C)C(=O)N(C)[C@@H](CC(C)C)C(=O)N(C)[C@@H](CC(C)C)C(=O)N(C)[C@@H](C(C)C)C(=O)N1C | 90.9 |  | 107 |  | 62.3% |  | inactive | 18.7 µM (active) | 16.6 µM (active) | inactive | 18.7 µM (active) |  |  | 
CNC(=O)c1ccccc1Sc1ccc2c(C=Cc3ccccn3)n[nH]c2c1 |  |  |  |  | 311% |  |  |  |  |  |  | 28.2% | 4.18 µM (active) | 
CC(C)=CC[C@@H](O)C1=CC(=O)c2c(O)ccc(O)c2C1=O | 3.69 | 5.8 | 4.13 | 2.71 |  | inactive | inactive |  | 2.35 µM (active) |  |  | 13.2% | inactive | 
